# Measured values as given in article PMC7862700, “An all-to-all approach to the identification of sequence-specific readers for epigenetic DNA modifications on cytosine”.
# Legend:
# Experiment in all cases: DAPPL (digital affinity profiling via proximity ligation, sequencing); 10 mM Tris-HCl pH 7.5, 50 mM NaCl, 1 mM DTT, 4% glycerol, room temperature, 30 min; GST-TFs on glutathione beads, 16-mer random dsDNA library, 0.1% formaldehyde crosslink after washing; high values mean tight binding
# FLI1 = biological target: T1, FLI1 (Homo sapiens, UniProt Q01543 1-452); settings: protein: recombinant; tags: N-terminal GST; dsDNA, one strand shown
# T1 sequence: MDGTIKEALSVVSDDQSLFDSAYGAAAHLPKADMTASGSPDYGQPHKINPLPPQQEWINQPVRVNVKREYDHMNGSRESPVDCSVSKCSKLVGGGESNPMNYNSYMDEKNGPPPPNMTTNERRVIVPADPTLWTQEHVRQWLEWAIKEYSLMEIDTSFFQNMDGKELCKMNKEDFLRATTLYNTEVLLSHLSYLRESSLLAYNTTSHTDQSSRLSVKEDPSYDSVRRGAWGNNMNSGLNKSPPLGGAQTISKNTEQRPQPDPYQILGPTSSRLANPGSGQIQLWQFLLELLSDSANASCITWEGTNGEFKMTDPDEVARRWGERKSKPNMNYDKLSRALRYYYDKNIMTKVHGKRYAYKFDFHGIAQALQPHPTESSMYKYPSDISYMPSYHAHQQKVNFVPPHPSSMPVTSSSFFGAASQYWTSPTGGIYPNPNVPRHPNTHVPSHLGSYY
# Procedure, shortened: (§1)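 Pools were built from human transcription factors expressed in yeast as GST fusions, captured on glutathione beads and DNA-barcoded, along with a tag-only sample. Incubation with 200 nmole of a 16-mer random double-stranded DNA library lasted 30 min at room temperature in Tris/NaCl/DTT/glycerol buffer, and was followed by washing, 0.1% formaldehyde crosslinking, proximity ligation, PCR amplification and Illumina NextSeq500 sequencing. Binding signal is the quotient of each hexamer's read frequency for a factor and its frequency for the tag-only sample.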
# ELK1 = biological target: T2, ELK1 (Homo sapiens, UniProt P19419 1-428); settings: protein: recombinant; tags: N-terminal GST; dsDNA, one strand shown
# T2 sequence: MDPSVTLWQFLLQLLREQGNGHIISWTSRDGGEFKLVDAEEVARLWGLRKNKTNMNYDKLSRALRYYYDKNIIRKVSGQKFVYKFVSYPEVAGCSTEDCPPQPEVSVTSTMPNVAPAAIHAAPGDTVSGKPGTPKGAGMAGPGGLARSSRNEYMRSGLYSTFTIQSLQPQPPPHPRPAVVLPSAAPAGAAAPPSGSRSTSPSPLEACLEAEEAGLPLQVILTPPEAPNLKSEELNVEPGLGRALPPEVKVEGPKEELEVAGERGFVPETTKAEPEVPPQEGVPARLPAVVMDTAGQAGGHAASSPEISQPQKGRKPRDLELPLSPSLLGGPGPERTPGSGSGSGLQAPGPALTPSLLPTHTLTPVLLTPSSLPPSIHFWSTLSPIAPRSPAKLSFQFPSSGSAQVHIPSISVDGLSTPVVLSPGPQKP
# Procedure, shortened: as §1
# GABPA = biological target: T3, GABPA (Homo sapiens, UniProt Q06546 1-454); settings: protein: recombinant; tags: N-terminal GST; dsDNA, one strand shown
# T3 sequence: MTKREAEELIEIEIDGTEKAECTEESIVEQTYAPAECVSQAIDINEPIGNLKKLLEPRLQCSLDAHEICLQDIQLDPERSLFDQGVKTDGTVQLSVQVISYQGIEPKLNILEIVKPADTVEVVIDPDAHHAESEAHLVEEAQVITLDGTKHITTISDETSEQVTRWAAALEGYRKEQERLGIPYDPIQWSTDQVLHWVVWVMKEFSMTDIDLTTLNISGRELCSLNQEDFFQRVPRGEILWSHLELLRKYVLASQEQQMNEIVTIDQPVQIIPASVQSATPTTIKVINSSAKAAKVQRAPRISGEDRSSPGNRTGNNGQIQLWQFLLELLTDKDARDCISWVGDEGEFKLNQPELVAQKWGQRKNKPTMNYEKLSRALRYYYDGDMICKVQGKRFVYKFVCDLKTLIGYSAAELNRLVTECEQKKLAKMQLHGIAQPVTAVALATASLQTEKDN
# Procedure, shortened: as §1
# ERG = biological target: T4, ERG (Homo sapiens, UniProt P11308 1-479); settings: protein: recombinant; tags: N-terminal GST; dsDNA, one strand shown
# T4 sequence: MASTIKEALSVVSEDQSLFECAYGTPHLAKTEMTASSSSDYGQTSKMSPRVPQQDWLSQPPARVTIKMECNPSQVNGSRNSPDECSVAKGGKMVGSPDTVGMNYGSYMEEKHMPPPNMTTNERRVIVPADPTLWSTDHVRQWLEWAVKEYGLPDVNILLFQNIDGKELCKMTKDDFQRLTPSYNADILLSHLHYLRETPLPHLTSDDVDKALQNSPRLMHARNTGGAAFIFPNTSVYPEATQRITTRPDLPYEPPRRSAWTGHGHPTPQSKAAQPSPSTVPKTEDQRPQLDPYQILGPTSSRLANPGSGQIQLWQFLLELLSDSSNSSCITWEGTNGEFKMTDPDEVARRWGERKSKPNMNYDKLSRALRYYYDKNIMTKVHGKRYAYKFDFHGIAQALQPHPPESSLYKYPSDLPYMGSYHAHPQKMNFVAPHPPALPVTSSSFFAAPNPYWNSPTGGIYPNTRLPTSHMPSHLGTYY
# Procedure, shortened: as §1
# ELF1 = ELF1 (Homo sapiens, UniProt P32519 1-619); settings: protein: recombinant; tags: N-terminal GST; dsDNA, one strand shown
# ELF1, sequence (P32519 whole entry): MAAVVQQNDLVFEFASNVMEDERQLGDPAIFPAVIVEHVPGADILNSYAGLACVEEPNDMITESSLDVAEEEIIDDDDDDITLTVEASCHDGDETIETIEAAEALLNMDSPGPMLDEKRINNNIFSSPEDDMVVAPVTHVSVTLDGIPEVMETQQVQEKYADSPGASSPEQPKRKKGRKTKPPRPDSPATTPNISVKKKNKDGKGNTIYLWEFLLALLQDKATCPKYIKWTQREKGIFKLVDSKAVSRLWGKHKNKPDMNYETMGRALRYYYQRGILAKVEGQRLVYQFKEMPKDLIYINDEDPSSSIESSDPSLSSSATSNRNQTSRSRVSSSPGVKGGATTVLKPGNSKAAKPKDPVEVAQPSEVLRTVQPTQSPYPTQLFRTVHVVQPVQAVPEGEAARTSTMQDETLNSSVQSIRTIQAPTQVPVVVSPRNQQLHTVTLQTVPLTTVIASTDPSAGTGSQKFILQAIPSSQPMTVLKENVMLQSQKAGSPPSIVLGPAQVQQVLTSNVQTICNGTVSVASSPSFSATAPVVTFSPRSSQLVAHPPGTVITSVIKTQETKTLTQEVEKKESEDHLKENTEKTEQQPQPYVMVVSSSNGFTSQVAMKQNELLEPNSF
# Procedure, shortened: as §1
# EHF = biological target: T5, EHF (Homo sapiens, UniProt Q9NZC4 1-300); settings: protein: recombinant; tags: N-terminal GST; dsDNA, one strand shown
# T5 sequence: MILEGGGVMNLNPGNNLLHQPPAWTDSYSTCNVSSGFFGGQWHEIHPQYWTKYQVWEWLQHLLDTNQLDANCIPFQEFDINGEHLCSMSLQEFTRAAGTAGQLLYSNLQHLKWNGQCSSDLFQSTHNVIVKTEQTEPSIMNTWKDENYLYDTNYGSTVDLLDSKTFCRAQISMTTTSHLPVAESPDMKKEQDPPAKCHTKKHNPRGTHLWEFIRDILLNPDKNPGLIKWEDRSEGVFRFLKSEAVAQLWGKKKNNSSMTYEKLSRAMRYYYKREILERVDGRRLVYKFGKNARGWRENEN
# Procedure, shortened: as §1
# SPI1 = SPI1 (Homo sapiens, UniProt P17947 1-270); settings: protein: recombinant; tags: N-terminal GST; dsDNA, one strand shown
# Procedure, shortened: as §1
# SPIB = SPIB (Homo sapiens, UniProt Q01892 1-262); settings: protein: recombinant; tags: N-terminal GST; dsDNA, one strand shown
# SPIB, sequence (Q01892 whole entry): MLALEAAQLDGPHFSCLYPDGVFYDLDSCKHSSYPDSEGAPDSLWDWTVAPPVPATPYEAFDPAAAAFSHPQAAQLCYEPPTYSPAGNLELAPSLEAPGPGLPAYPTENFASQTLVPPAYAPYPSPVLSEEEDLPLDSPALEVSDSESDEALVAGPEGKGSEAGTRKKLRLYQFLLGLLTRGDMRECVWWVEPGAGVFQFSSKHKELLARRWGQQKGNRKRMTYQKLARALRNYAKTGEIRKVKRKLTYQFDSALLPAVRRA
# Procedure, shortened: as §1
# FEV = biological target: T6, FEV (Homo sapiens, UniProt Q99581 1-238); settings: protein: recombinant; tags: N-terminal GST; dsDNA, one strand shown
# T6 sequence: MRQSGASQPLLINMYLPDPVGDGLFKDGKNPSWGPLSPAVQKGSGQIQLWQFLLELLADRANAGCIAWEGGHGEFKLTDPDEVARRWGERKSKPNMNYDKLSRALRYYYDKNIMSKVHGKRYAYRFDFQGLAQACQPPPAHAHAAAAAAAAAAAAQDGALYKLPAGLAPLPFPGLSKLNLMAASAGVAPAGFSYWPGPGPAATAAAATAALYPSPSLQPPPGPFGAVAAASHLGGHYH
# Procedure, shortened: as §1
# ETV5 = ETV5 (Homo sapiens, UniProt P41161 1-510); settings: protein: recombinant; tags: N-terminal GST; dsDNA, one strand shown
# ETV5, sequence (P41161 whole entry): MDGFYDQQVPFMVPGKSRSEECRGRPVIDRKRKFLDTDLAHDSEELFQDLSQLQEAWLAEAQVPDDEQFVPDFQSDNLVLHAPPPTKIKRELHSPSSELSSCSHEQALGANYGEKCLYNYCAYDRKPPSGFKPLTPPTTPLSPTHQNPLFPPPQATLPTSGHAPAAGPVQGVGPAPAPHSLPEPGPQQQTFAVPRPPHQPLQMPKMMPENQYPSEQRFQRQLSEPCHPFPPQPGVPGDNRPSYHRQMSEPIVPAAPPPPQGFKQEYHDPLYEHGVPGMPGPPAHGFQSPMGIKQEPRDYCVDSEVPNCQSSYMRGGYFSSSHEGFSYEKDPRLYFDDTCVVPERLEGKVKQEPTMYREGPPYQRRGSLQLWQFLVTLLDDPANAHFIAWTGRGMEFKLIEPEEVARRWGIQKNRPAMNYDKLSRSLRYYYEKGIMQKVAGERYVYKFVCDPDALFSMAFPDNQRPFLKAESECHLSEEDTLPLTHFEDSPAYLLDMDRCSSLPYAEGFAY
# Procedure, shortened: as §1
# HSF1 = HSF1 (Homo sapiens, UniProt Q00613 1-529); settings: protein: recombinant; tags: N-terminal GST; chain copies: 3; dsDNA, one strand shown
# HSF1, sequence (Q00613 whole entry): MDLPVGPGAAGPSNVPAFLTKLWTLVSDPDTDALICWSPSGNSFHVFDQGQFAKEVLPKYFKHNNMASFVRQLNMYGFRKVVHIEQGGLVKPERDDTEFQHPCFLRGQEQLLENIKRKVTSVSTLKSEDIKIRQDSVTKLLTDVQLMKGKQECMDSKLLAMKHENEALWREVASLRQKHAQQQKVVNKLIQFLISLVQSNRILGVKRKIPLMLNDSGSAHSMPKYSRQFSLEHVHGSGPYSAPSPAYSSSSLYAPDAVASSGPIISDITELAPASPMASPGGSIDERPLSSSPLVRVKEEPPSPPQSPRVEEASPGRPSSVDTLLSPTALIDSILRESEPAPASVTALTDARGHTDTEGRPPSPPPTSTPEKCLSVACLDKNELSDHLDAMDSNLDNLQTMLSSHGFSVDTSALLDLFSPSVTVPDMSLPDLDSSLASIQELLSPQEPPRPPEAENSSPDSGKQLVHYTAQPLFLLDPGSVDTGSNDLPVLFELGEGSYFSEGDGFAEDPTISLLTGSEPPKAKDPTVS
# Procedure, shortened: as §1
# SPIC = biological target: T7, SPIC (Homo sapiens, UniProt Q8N5J4 1-248); settings: protein: recombinant; tags: N-terminal GST; dsDNA, one strand shown
# T7 sequence: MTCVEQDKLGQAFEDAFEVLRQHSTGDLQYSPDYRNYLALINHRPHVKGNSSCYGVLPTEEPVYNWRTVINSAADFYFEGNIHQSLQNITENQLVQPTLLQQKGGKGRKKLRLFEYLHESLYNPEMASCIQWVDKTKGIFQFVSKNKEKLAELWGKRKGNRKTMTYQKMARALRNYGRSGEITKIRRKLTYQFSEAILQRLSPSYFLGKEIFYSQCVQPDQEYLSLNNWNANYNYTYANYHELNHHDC
# Procedure, shortened: as §1
# ELF4 = ELF4 (Homo sapiens, UniProt Q99607 1-663); settings: protein: recombinant; tags: N-terminal GST; dsDNA, one strand shown
# ELF4, sequence (Q99607 whole entry): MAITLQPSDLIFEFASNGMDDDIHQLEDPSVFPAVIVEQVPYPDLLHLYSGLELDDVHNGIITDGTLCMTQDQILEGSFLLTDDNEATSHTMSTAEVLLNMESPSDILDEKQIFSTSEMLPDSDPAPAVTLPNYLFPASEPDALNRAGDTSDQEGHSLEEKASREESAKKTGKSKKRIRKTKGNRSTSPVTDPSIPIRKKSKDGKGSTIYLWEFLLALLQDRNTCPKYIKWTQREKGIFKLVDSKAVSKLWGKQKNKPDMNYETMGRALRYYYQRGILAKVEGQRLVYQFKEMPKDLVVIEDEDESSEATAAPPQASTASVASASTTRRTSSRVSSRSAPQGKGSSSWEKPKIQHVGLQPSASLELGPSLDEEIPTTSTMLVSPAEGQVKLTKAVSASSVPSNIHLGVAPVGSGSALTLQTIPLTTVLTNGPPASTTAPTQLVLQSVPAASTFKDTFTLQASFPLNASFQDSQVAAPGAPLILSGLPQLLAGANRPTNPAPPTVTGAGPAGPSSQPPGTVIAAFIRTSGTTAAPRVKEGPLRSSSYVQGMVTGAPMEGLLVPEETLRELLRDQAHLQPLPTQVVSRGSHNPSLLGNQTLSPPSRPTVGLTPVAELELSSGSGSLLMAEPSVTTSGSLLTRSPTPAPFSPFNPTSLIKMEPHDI
# Procedure, shortened: as §1
# ELK4 = biological target: T8, ELK4 (Homo sapiens, UniProt P28324-2 1-405); settings: protein: recombinant; tags: N-terminal GST; dsDNA, one strand shown
# T8 sequence: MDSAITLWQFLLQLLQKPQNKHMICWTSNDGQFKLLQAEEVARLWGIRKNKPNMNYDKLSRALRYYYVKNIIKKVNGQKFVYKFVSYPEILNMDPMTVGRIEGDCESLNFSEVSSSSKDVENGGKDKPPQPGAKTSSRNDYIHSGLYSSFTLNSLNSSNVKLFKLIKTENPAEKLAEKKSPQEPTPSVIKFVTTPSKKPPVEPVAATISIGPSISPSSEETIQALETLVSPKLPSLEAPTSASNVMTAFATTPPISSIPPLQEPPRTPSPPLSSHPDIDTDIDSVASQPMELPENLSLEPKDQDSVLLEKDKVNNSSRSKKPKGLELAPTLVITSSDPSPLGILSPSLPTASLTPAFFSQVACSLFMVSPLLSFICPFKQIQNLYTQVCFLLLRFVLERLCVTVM
# Procedure, shortened: as §1
# ETV2 = biological target: T9, ETV2 (Homo sapiens, UniProt O00321 1-342); settings: protein: recombinant; tags: N-terminal GST; dsDNA, one strand shown
# T9 sequence: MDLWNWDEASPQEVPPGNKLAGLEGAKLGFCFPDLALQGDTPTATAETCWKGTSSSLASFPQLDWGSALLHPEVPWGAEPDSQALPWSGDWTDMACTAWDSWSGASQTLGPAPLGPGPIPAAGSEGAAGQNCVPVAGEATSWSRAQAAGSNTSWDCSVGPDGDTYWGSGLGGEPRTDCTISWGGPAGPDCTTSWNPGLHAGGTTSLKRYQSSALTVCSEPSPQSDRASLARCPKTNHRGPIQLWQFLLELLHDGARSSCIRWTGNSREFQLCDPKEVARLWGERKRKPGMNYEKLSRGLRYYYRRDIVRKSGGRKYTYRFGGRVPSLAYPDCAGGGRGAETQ
# Procedure, shortened: as §1
# ELF3 = biological target: T10, ELF3 (Homo sapiens, UniProt P78545 1-371); settings: protein: recombinant; tags: N-terminal GST; dsDNA, one strand shown
# T10 sequence: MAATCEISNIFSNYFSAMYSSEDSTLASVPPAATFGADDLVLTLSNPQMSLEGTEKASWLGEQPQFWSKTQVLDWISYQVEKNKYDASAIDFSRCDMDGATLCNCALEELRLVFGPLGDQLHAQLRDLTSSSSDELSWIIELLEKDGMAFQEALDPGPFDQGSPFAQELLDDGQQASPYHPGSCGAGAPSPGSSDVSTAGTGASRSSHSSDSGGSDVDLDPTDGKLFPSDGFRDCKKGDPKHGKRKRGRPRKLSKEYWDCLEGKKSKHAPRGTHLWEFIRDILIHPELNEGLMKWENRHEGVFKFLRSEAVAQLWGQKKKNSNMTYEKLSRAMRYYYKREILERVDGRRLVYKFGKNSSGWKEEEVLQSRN
# Procedure, shortened: as §1
# CRX = CRX (Homo sapiens, UniProt O43186 1-299); settings: protein: recombinant; tags: N-terminal GST; dsDNA, one strand shown
# CRX, sequence (O43186 whole entry): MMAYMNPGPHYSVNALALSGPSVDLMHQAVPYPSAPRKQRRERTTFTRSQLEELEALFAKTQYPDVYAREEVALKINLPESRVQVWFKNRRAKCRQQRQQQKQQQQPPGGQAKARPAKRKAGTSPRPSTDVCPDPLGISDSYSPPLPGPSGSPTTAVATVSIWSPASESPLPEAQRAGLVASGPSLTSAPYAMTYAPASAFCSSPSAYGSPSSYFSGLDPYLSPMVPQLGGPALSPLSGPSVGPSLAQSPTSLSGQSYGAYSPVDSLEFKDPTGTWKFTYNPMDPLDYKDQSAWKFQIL
# Procedure, shortened: as §1
# ETV1 = ETV1 (Homo sapiens, UniProt P50549 1-477); settings: protein: recombinant; tags: N-terminal GST; dsDNA, one strand shown
# ETV1, sequence (P50549 whole entry): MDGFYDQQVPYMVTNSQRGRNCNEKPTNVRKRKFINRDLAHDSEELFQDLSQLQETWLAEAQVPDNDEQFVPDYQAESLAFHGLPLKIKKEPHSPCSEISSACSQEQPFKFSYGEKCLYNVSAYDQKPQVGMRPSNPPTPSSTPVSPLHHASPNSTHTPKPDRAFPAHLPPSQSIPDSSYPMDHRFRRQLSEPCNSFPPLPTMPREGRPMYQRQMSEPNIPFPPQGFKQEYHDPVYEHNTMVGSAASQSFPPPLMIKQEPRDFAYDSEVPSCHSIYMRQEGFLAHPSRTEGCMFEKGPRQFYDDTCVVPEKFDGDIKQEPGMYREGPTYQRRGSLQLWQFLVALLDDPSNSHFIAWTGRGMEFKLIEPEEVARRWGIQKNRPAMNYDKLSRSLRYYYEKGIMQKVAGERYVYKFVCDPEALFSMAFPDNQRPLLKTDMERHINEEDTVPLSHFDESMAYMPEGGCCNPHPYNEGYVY
# Procedure, shortened: as §1
sequence,measurement,setting,value
TCTATG,binding signal,FLI1,"1.12 fold enrichment (6-mer frequency, TF over GST control)"
same,binding signal,ELK1,"1.2 fold enrichment (6-mer frequency, TF over GST control)"
same,binding signal,GABPA,"1.21 fold enrichment (6-mer frequency, TF over GST control)"
same,binding signal,ERG,"1.03 fold enrichment (6-mer frequency, TF over GST control)"
same,binding signal,ELF1,"1.12 fold enrichment (6-mer frequency, TF over GST control)"
same,binding signal,EHF,"1.13 fold enrichment (6-mer frequency, TF over GST control)"
same,binding signal,SPI1,"1.09 fold enrichment (6-mer frequency, TF over GST control)"
same,binding signal,SPIB,"1.12 fold enrichment (6-mer frequency, TF over GST control)"
same,binding signal,FEV,"1.06 fold enrichment (6-mer frequency, TF over GST control)"
same,binding signal,ETV5,"1.1 fold enrichment (6-mer frequency, TF over GST control)"
same,binding signal,HSF1,"1.16 fold enrichment (6-mer frequency, TF over GST control)"
same,binding signal,SPIC,"1.11 fold enrichment (6-mer frequency, TF over GST control)"
same,binding signal,ELF4,"1.14 fold enrichment (6-mer frequency, TF over GST control)"
same,binding signal,ELK4,"1.16 fold enrichment (6-mer frequency, TF over GST control)"
same,binding signal,ETV2,"1.25 fold enrichment (6-mer frequency, TF over GST control)"
same,binding signal,ELF3,"1.1 fold enrichment (6-mer frequency, TF over GST control)"
same,binding signal,CRX,"1.11 fold enrichment (6-mer frequency, TF over GST control)"
same,binding signal,ETV1,"1.1 fold enrichment (6-mer frequency, TF over GST control)"
